The values below come from PubChem BioAssay (NCATS).

“And” between values parts separate entries of the source, which are not always exact repeats. Equal entries are not always repeated. Values without a mark were called inactive. Inconclusive results are not listed. The source made the active and inactive calls. Unless noted, calls follow the shape of the dose curve; as a rule, active = well fitted inhibition curve with a large enough effect; inconclusive = small, poorly fitted or top-dose-only effect; inactive = flat fitted curve, though single readings scatter.

The nature of test [1]: Drug repurposing screens with cells derived from glioblastoma tumor samples (AID 1345199). Also: nearly all actives have a fitted effect of over 40% in size. Also: potency is read from the fitted curve at half-maximal effect. As to activity, negative = cell killing: % is scaled to controls: 0 for no effect and ±100 for the full control effect. The following applies: GBM patient neurospheres viability, ATP luminescence, 48 h. In a few lines: (§1)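 Four patient lines of CD133+ GBM neurospheres were screened at several concentrations; hits were retested in those lines plus three slower-growing GBM lines, using 48-hour treatment and ATP-based viability.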

The test system of the next test is astro (control astrocytes). Described as above. Particulars: viability, ATP luminescence, 48 h; series mostly up to 45.9 µM. The method, boiled down: as §1
Test [2] concerns the target Nuclear receptor subfamily 1 group I member 2 (Rattus norvegicus) (UniProt Q9R1A7). Kind of test: qHTS assay for small molecule activators of the rat pregnane X receptor (rPXR) signaling pathway (AID 651751; call rule not given here; also: 0% is about no effect). The following applies: rPXR reporter cells, luciferase (One-Glo), 24 h.
A short description of test [3]: qHTS assay for small molecule activators of the human pregnane X receptor (PXR) signaling pathway (AID 720659; call rule not given here; also: 0% is about no effect). The following applies: DPX-2 HepG2 CYP3A4-luciferase, 24 h; series mostly up to 92.3 µM.
Where [4] appears, read: at 45.9 µM (top of the series), tumour line B.
The mark [5] stands for this setting: at 45.9 µM (top of the series), tumour line D.
Setting [6] is: at 46 µM (top of the series), tumour line A.
[7] abbreviates: at 46.1 µM (top of the series), tumour line C.

Chain of Nuclear receptor subfamily 1 group I member 2 (Rattus norvegicus) (Q9R1A7 whole entry, looked up): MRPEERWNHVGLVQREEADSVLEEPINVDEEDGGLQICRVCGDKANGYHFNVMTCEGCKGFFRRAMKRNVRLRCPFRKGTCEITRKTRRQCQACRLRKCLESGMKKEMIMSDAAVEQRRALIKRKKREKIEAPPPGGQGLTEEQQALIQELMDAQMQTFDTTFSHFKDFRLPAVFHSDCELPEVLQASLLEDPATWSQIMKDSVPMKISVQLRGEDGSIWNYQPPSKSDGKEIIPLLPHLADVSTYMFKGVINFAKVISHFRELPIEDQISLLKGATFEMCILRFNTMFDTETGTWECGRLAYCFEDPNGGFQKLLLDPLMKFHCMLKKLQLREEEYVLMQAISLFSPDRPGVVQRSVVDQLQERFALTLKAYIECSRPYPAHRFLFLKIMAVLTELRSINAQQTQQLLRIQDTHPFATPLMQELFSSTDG

With `O=S(O)CNc1ccc(S(=O)(=O)c2ccc(NCS(=O)O)cc2)cc1`, the activity, negative = cell killing in test [1] (setting [4]) is -3.7%; in test [1] (setting [5]), 0.377%; in test [1] (setting [6]), -17.9%; in test [1] (setting [7]) it was -2.81%. Also, in the test on astro, the Potency entry was “inactive”.

With `O=C1C(c2[nH]c3ccc(S(=O)(=O)O)cc3c2O)=Nc2ccc(S(=O)(=O)O)cc21`, the activity, negative = cell killing is -3.91% and -0.988% and -8.05% in test [1] (setting [4]); -5.52% and -3.79% and -6.7% in test [1] (setting [5]); -11.9% in test [1] (setting [6]); 2.85% and 2.31% and 15% in test [1] (setting [7]). In the test with astro, the Potency entry is “inactive”.

Turning to `O=C(O)c1ccccc1[O-].O=C(O)c1ccccc1[O-].[Zn+2]`, the activity, negative = cell killing in test [1] (setting [4]) was -5.99%; in test [1] (setting [5]), -6.7%; in test [1] (setting [7]), -14.8%. In addition, the Potency result in the test with astro is “inactive”.

Turning to `CCCCCCCCCC(=O)O`, the activity, negative = cell killing is -8.75% in test [1] (setting [4]), -10.5% in test [1] (setting [5]), -20.2% in test [1] (setting [6]) and -4.57% in test [1] (setting [7]). The Potency entry with astro was “inactive”. Also, the max response in test [2] was -3.39% and -5.8%. In test [3], the compound was called inactive.

Turning to `C=C1C(=C/C=C2\CCC[C@]3(C)[C@@H]([C@H](C)CCCC(C)(C)O)CC[C@@H]23)C[C@@H](O)C[C@@H]1O`, in test [1] (setting [4]), the activity, negative = cell killing is -26.6%. Besides, the values for the Potency (in test [1] (tumour line A); in test [1] (tumour line D); in the test with astro) were 17.8 µM (active), 20 µM (active) and 22.4 µM (active), respectively.

As to `CCOC(=O)[C@H](CCc1ccccc1)N[C@H]1CCCN2CCC[C@@H](C(=O)O)N2C1=O`, the activity, negative = cell killing was -17.5% in test [1] (setting [4]), -14.2% in test [1] (setting [5]) and 4.99% in test [1] (setting [7]). Also, the Potency result in the test on astro is “inactive”.

Regarding `OC(CN1CCCCC1)c1cc(-c2ccccc2)on1` (stereo unspecified), the activity, negative = cell killing is -15.5% in test [1] (setting [4]), -0.851% in test [1] (setting [5]) and 5.87% in test [1] (setting [7]). Besides, the Potency result in the test on astro is “inactive”.

For the compound `Cc1[nH]cnc1C[C@H]1CCc2c(C)c3ccccc3n2C1=O`, the activity, negative = cell killing in test [1] (setting [4]) was 11.6%; in test [1] (setting [5]), -27.1%; in test [1] (setting [6]), -27.2%; in test [1] (setting [7]), 1.77%. In addition, in the test on astro, the Potency result is “inactive”.

Take `O=C(O)CC(O)(CC(=O)O)C(=O)O`: the activity, negative = cell killing in test [1] (setting [4]) was -4.79%; in test [1] (setting [5]), -16.4%; in test [1] (setting [6]), -28.2%; in test [1] (setting [7]) it was 8.12%. Also, the Potency entry in the test on astro was “inactive”. Besides, in test [2], the max response is -3.16% and 0.294% and 0.384%. In addition, the outcome in test [3] was inactive.

`CCC(=O)O`: the activity, negative = cell killing was 6.59% in test [1] (setting [4]), -5.65% in test [1] (setting [5]), -7.77% in test [1] (setting [6]) and 7.14% in test [1] (setting [7]). The Potency entry in the test on astro was “inactive”.

`COc1ccc(C2NC(=S)N3C(c4ccc(OC)c(OC)c4)NC(=S)N23)cc1OC` (stereo unspecified): the values for the activity, negative = cell killing in test [1] (setting [4]), in test [1] (setting [5]) and in test [1] (setting [7]) were -19.2%, -8.84% and 3.81%, respectively. In the test on astro, the Potency result is “inactive”.

With `O=c1[nH]cnc2[nH]cc(CN3CCCCC3)c12`, the activity, negative = cell killing in test [1] (setting [4]) was -5.2%; in test [1] (setting [5]), -0.491%; in test [1] (setting [6]) it was 2.77%; in test [1] (setting [7]) it was -8.31%. The Potency result in the test with astro is “inactive”.

As to `CCC(C)C(C(=O)OCC[N+](C)(CC)CC)c1ccccc1` (stereo unspecified), the activity, negative = cell killing was -18.7% in test [1] (setting [4]) and -27.8% in test [1] (setting [5]). Moreover, the Potency in test [1] (tumour line A) was 11.2 µM (active). Besides, the Potency result in the test on astro is “inactive”.

On to `CC[C@H]1OC(=O)[C@H](C)[C@@H](O[C@H]2C[C@@](C)(OC)[C@@H](O)[C@H](C)O2)[C@H](C)[C@@H](O[C@@H]2O[C@H](C)C[C@H](N(C)C)[C@H]2O)[C@](C)(O)C[C@@H](C)[C@@H]2N[C@@H](COCCOC)O[C@@H]([C@H]2C)[C@]1(C)O`, for which the figures for the activity, negative = cell killing in test [1] (setting [4]) and in test [1] (setting [7]) were -7.98% and -7.79%, respectively. Moreover, in test [1] (tumour line A), the Potency was 11.2 µM (active). In the test on astro, the Potency result is “inactive”.

Take `O=C[C@H](O)[C@@H](O)[C@H](O)[C@H](O)CO`: the activity, negative = cell killing is -4.49% in test [1] (setting [4]), -7.76% in test [1] (setting [5]) and 7.35% in test [1] (setting [7]). Further, in the test with astro, the Potency entry was “inactive”.

Take `CCCC(=O)O[C@]1(C(=O)COC(=O)CC)[C@@H](C)C[C@H]2[C@@H]3CCC4=CC(=O)C=C[C@]4(C)[C@@]3(F)[C@@H](O)C[C@@]21C`: the activity, negative = cell killing in test [1] (setting [4]) was -13%; in test [1] (setting [5]), -14.2%; in test [1] (setting [7]) it was 9.54%. Moreover, the Potency in test [1] (tumour line A) was 12.6 µM (active). The Potency result with astro was “inactive”.
